Assay results published in PubChem BioAssay (NCATS).
Records with an inconclusive call do not appear. Where a call stands in place of a potency, no number is given. Activity calls are given as the source filed them. Unless noted, calls come from the whole dose curve; as a rule, active = well fitted curve in the direction sought with a large enough effect; inconclusive = small, poorly fitted or top-dose-only effect, or another doubt; inactive = no such curve, though single readings can be large; an effect the other way counts as inactive or inconclusive.

Key:
[1] = molecular target: Catechol O-methyltransferase (Homo sapiens) (UniProt P21964); experiment: Confirmatory Screen for Target Class Profiling of Small Molecule Inhibitors of Methyltransferases (AID 1745852; calls by dose curve; note: potency is the fitted concentration of half-maximal effect); details: MTase-Glo luminescence, SAH detection, recombinant enzyme; measured here: COMT max response; stronger effect = lower value
[2] = molecular target: Guanidinoacetate N-methyltransferase (Homo sapiens) (UniProt Q14353); experiment: as above; details: MTase-Glo luminescence, SAH detection, recombinant enzyme; activity change, negative = inhibition: at 57.3 µM (top of the series) unless noted
[3] = molecular target: Nicotinamide N-methyltransferase (Homo sapiens) (UniProt P40261); experiment: as above; details: MTase-Glo luminescence, SAH detection, recombinant enzyme; measured here: NNMT max response; stronger effect = lower value
[4] = molecular target: Phenylethanolamine N-methyltransferase (Homo sapiens) (UniProt P11086); experiment: as above; details: MTase-Glo luminescence, SAH detection, recombinant enzyme; measured here: PNMT max response; stronger effect = lower value
[5] = molecular target: Metallo-beta-lactamase type 2 (Klebsiella pneumoniae) (UniProt C7C422); experiment: qHTS to identify inhibitors of the New Delhi Metallo-beta-lactamase (NDM): assay validation screen against the NCATS LOPAC Collection (AID 1794843); details: NDM-1 enzyme, nitrocefin hydrolysis, absorbance 485 nm; series mostly up to 38.4 µM; note: potency is the fitted concentration of half-maximal effect;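 for activity change, negative = inhibition: nitrocefin turnover by NDM-1 measured as 485 nm absorbance at plateau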
Method in brief: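 NDM-1 at 2 nM final in 50 mM HEPES pH 7.0, 1 uM ZnSO4, 0.01% Tween20, preincubated with LOPAC compounds pinned in DMSO; 50 uM nitrocefin (stock) added. Hydrolysis read as absorbance at 485 nm in the plateau phase.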

[6] = molecular target: Glutathione peroxidase 1 (Homo sapiens) (UniProt P07203); experiment: Primary qHTS Assay for Inhibitors of Recombinant Selenoprotein Glutathione Peroxidase 1 (GPX1) (AID 1845191); details: recombinant GPX1, GR-coupled NADPH fluorescence, 15 min; series mostly up to 48.8 µM; note: nearly all actives have a fitted effect of over 65% in size
Method in brief: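 GR-coupled readout: NADPH consumption tracked by fluorescence, ex 340/em 450 nm, at t=0 and after 15 min at RT. Final mix 10 nM GPX1, 1 mM GSH, 0.5 mM CHP, 0.5 mM NADPH, 100 nM GR, 0.01% BSA, following 30 min enzyme–compound preincubation.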

[7] = molecular target: Phospholipid hydroperoxide glutathione peroxidase GPX4 (Homo sapiens) (UniProt P36969); experiment: Primary qHTS Assay for Inhibitors of Recombinant Selenoprotein Glutathione Peroxidase 4 (GPX4) (AID 1845192); details: recombinant GPX4, GR-coupled NADPH fluorescence, 15 min; series mostly up to 50 µM; note: nearly all actives have a fitted effect of over 65% in size
Method in brief: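 Steps: GPX4 plus compound, 30 min RT; add GR/GSH/NADPH master mix; start with cumene hydroperoxide; read 340/450 nm fluorescence at 0 and 15 min. Finals were 200 nM GPX4, 1 mM GSH, 0.5 mM CHP, 0.5 mM NADPH, 100 nM GR.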

[8] = molecular target: Rap guanine nucleotide exchange factor 3 (Homo sapiens) (UniProt O95398); experiment: Confirmatory qHTS for agonist of cAMP-regulated guanine nucleotide exchange factor 3 (EPAC1) (AID 1645881); details: EPAC1 Rap1B BODIPY-GDP exchange fluorescence; series mostly up to 154 µM; note: nearly all actives have a fitted effect of over 75% in size; note: potency is the fitted concentration of half-maximal effect
[9] = molecular target: Rap guanine nucleotide exchange factor 4 (Homo sapiens) (UniProt Q8WZA2); experiment: Confirmatory qHTS for agonist of cAMP-regulated guanine nucleotide exchange factor 4 (EPAC2) (AID 1645884); details: EPAC2 GEF activity, Rap1B-BODIPY-GDP fluorescence; series mostly up to 154 µM;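 note: nucleotide exchange releases bodipy-GDP from Rap1 and this lowers its fluorescence; nearly all actives have a fitted effect of over 65% in size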; note: potency is the fitted concentration of half-maximal effect
[10] = molecular target: Rap guanine nucleotide exchange factor 3 (Homo sapiens) (UniProt O95398); experiment: Confirmatory qHTS for antagonist of cAMP-regulated guanine nucleotide exchange factor 3 (EPAC1) (AID 1645880); details: EPAC1 Rap1B-BODIPY-GDP exchange, fluorescence; series mostly up to 115 µM; note: nearly all actives have a fitted effect of over 55% in size
Method in brief: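 Released BODIPY-GDP fluoresces less than Rap1-bound BODIPY-GDP; the signal is followed at 480/540 nm at 5-min intervals over 30 min, after 5 min at room temperature. Reactions contain 100 nM EPAC1, 250 nM RAP1B-BODIPY-GDP and 50 uM GDP; results are normalized to ATA and DMSO.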

[11] = molecular target: Rap guanine nucleotide exchange factor 4 (Homo sapiens) (UniProt Q8WZA2); experiment: Confirmatory qHTS for antagonist of cAMP-regulated guanine nucleotide exchange factor 4 (EPAC2) (AID 1645885); details: EPAC2 Rap1B-BODIPY-GDP exchange fluorescence, biochemical; series mostly up to 114 µM; note: nearly all actives have a fitted effect of over 25% in size
[12] = Primary qHTS for inhibitors of nuclear receptor binding SET domain protein 2 (NSD2) in an RCH-ACV wild type WT cells (2C) (AID 1645877); details: RCH-ACV (leukaemia line) NSD2 WT (2C) viability, CellTiter-Glo, 72 h; series mostly up to 44.9 µM; note: nearly all actives have a fitted effect of over 70% in size; note: potency is the fitted concentration of half-maximal effect

Sequence of Rap guanine nucleotide exchange factor 3 (Homo sapiens) (O95398 whole entry, looked up): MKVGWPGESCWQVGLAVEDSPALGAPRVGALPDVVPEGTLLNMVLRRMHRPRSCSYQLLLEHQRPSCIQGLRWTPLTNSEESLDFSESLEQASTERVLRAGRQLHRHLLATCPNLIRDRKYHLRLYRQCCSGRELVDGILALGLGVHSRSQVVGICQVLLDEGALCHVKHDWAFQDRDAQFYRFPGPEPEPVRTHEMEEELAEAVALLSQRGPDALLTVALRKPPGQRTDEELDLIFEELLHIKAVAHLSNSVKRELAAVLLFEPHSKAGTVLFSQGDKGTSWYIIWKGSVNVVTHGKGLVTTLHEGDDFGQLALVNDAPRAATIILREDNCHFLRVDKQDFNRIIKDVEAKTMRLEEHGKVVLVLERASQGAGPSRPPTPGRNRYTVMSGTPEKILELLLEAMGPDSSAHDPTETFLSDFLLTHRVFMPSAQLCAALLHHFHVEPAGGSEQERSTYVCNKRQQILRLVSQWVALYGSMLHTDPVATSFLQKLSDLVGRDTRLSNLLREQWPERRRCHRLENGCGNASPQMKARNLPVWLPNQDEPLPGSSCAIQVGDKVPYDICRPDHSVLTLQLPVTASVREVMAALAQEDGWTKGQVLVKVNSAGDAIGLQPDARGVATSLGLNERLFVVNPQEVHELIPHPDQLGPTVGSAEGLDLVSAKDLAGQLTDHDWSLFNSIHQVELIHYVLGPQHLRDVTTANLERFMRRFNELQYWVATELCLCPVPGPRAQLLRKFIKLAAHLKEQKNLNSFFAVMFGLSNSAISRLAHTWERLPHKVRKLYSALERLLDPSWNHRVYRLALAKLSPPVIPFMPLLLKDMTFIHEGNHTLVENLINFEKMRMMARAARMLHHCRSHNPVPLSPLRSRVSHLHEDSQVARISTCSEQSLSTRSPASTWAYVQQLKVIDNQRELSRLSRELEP
Sequence of Rap guanine nucleotide exchange factor 4 (Homo sapiens) (Q8WZA2 whole entry, looked up, the tested form may be a part): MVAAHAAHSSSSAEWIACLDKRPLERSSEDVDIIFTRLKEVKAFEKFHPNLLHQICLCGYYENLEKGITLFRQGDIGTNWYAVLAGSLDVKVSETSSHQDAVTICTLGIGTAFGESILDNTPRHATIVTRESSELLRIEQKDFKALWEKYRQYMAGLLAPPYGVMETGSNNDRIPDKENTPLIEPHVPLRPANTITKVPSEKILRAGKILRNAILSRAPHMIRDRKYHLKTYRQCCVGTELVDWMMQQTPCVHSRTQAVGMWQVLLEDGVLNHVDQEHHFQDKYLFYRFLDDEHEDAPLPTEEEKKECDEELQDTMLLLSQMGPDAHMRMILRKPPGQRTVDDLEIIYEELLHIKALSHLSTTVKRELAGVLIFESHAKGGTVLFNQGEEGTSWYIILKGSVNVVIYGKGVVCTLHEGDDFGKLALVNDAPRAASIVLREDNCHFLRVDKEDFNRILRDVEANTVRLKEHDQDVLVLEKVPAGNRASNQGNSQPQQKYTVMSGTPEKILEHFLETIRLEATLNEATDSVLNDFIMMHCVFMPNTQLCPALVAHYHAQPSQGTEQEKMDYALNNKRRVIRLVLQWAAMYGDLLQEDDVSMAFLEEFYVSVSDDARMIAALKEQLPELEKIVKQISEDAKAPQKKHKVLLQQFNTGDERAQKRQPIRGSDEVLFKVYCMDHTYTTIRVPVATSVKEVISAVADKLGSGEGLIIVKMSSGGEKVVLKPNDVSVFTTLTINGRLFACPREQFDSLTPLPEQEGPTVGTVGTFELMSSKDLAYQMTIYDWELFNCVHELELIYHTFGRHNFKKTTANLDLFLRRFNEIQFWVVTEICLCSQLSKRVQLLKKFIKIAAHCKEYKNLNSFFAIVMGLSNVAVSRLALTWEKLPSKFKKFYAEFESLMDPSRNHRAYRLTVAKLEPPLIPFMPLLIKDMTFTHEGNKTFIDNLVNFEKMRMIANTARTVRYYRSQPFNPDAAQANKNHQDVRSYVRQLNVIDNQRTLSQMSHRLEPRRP
Sequence of Phenylethanolamine N-methyltransferase (Homo sapiens) (P11086 whole entry, looked up): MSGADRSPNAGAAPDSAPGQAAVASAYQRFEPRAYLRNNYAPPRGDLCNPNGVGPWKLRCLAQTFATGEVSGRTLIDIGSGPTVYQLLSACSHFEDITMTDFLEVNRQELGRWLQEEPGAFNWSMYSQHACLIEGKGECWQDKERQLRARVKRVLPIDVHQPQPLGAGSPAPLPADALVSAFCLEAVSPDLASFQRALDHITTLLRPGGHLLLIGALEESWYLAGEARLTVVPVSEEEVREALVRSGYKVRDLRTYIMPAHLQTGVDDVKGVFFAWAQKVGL
Sequence of Metallo-beta-lactamase type 2 (Klebsiella pneumoniae) (C7C422 whole entry, looked up): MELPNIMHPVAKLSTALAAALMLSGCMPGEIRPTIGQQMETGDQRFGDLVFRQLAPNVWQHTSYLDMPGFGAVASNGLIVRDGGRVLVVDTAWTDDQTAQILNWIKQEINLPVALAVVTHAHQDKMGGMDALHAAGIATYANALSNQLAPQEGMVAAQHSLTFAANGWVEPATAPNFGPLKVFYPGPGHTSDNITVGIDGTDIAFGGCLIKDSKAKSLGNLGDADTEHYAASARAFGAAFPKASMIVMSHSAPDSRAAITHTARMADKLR
Sequence of Nicotinamide N-methyltransferase (Homo sapiens) (P40261 whole entry, looked up): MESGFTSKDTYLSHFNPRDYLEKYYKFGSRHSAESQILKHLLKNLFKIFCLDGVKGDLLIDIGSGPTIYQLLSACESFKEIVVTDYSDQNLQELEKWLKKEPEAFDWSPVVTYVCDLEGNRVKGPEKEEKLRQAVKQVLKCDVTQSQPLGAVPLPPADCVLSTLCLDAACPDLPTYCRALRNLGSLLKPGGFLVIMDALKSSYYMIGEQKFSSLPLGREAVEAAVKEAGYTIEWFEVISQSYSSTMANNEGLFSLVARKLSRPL
Sequence of Glutathione peroxidase 1 (Homo sapiens) (P07203 whole entry, looked up): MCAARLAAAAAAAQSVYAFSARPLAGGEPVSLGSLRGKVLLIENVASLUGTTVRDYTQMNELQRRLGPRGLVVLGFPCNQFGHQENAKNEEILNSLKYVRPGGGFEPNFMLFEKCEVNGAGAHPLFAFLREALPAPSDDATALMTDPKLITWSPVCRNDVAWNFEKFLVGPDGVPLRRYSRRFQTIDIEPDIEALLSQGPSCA
Sequence of Catechol O-methyltransferase (Homo sapiens) (P21964 whole entry, looked up): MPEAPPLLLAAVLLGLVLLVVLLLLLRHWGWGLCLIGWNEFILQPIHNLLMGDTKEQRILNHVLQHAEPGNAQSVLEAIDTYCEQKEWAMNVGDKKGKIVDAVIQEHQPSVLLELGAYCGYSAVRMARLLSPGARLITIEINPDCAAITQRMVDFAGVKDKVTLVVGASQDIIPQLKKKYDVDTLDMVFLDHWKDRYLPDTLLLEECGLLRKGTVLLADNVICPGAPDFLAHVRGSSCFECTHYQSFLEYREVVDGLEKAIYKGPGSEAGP
Sequence of Phospholipid hydroperoxide glutathione peroxidase GPX4 (Homo sapiens) (P36969 whole entry, looked up): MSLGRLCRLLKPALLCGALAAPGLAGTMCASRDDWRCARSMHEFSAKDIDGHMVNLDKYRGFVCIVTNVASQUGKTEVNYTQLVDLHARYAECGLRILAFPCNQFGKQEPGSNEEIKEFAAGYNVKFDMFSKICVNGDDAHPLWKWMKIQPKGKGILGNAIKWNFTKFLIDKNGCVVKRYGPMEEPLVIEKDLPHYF

Structure (SMILES): CCCN(CCC)CCc1ccc(O)c(O)c1
- activity [1]: 153%
- activity change, negative = inhibition [2]: 6.88%
- activity [3]: -2.74%
- activity [4]: -0.0665%
- Potency [5]: inactive
- Potency [6]: inactive
- Potency [7]: inactive

Structure (SMILES): c1ccc2cc(CC3=NCCN3)ccc2c1
- activity [1]: 5%
- activity change, negative = inhibition [2]: 3.5%
- activity [3]: 0.294%
- activity [4]: 4.14%
- Potency [5]: inactive
- Potency [6]: inactive
- Potency [7]: inactive

Structure (SMILES): CCCCCc1cc(O)c2c(c1)OC(C)(C)[C@@H]1CCC(C)=C[C@@H]21
- Potency [8]: inactive
- Potency [9]: inactive

Structure (SMILES): O=C1OC2(c3cc(Br)c(O)cc3Oc3c2cc(Br)c(O)[c]3[Hg])c2ccccc21 (stereo not given)
- activity, negative = inhibition [10]: 245% [at 22 µM] (inactive)
- Potency [8]: 4.75 µM (active)
- Potency [9]: 1.34 µM (active)

Structure (SMILES): CN1CCc2cc(O)cc3c2[C@H]1Cc1ccc(O)c(O)c1-3
- activity [1]: -101%
- activity change, negative = inhibition [2]: -1.59%
- activity [3]: -4.5%
- activity [4]: -1.47%
- Potency [5]: inactive
- Potency [6]: inactive
- Potency [7]: inactive

Structure (SMILES): O=c1[nH]cc(N(CCCl)CCCl)c(=O)[nH]1
- outcome [10]: inactive
- Potency [8]: inactive
- Potency [9]: inactive
- Potency [11]: inactive
- Potency [6]: inactive
- Potency [7]: inactive

Structure (SMILES): C/C=C(\C)C(=O)OC1CC2C(C)(C)OC(=O)CC(OC(C)=O)C2(C)C2CC(OC(=O)C(C)C)C3(C)C(c4ccoc4)CC4OC43C12C (stereo not given)
- Potency [12]: inactive
- Potency [6]: inactive
- Potency [7]: inactive

Structure (SMILES): CN(C(=O)Cc1ccccc1)C(CN1CCCC1)c1ccccc1 (stereo not given)
- Potency [12]: inactive
- Potency [7]: inactive

Structure (SMILES): C[C@H]1O[C@@H](O[C@H]2C[C@@H](O)[C@]3(CO)C4C(CC[C@]3(O)C2)[C@@]2(O)CC[C@H](C3=CC(=O)OC3)[C@@]2(C)C[C@H]4O)[C@@H](O)[C@@H](O)[C@H]1O (stereo not given in full)
- Potency [12]: 0.383 µM (active)
- Potency [7]: inactive

Structure (SMILES): COC(=O)C1(C)CCC(O)C2(C)c3c(O)cc(C(C)C)cc3C(O)C(OC(C)=O)C12 (stereo not given)
- Potency [12]: inactive
- Potency [6]: inactive
- Potency [7]: inactive

Structure (SMILES): CC12CCC3C(CCC4(O)CC(O)CCC34C=O)C1(O)CCC2C1=CC(=O)OC1 (stereo not given)
- Potency [12]: 0.515 µM (active)
- Potency [7]: inactive

Structure (SMILES): O=[N+]([O-])c1cc(O)c(O)c([N+](=O)[O-])c1
- Potency [8]: inactive
- Potency [9]: inactive
- Potency [5]: inactive
- Potency [7]: inactive

Structure (SMILES): COC(=O)C1(C)CCC(=O)C2(C)c3c(O)cc(C(C)C)cc3C(O)C(OC(C)=O)C12 (stereo not given)
- Potency [12]: inactive
- Potency [7]: inactive

Structure (SMILES): CN(N=O)c1cc(O)ccc1O
- activity [1]: -96.7%
- Potency [2]: 24.3 µM (active)
- activity [3]: -67.2%
- activity [4]: -42.7%
- Potency [5]: inactive
- Potency [6]: inactive
- Potency [7]: inactive

Structure (SMILES): CC(CCc1ccc(O)cc1)O[C@@H]1O[C@H](CO[C@H]2OC[C@](O)(CO)[C@H]2O)[C@@H](O)[C@H](O)[C@H]1O (stereo not given in full)
- Potency [12]: inactive
- Potency [7]: inactive

Structure (SMILES): CCCN1CCC[C@@H](c2cccc(O)c2)C1
- activity [1]: 4.08%
- activity change, negative = inhibition [2]: 1.62%
- activity [3]: 0.9%
- activity [4]: 6.74%
- Potency [5]: inactive
- Potency [6]: inactive
- Potency [7]: inactive

Structure (SMILES): CC(N)c1cccc(Cl)c1Cl (stereo not given)
- activity [1]: 3.38%
- activity change, negative = inhibition [2]: 5.58%
- activity [3]: -1.94%
- activity [4]: -98.4%
- Potency [5]: inactive
- Potency [6]: inactive
- Potency [7]: inactive

Structure (SMILES): CN(N=O)c1ccc(O)c(O)c1
- activity [1]: -69.3%
- Potency [2]: 27.3 µM (active)
- activity [3]: -14.9%
- activity [4]: -27.8%
- Potency [5]: 12.6 µM (active)
- Potency [6]: inactive
- Potency [7]: inactive

Structure (SMILES): CN1CC[C@@]2(C)c3cc(O)ccc3N(C)C12 (stereo not given in full)
- activity [1]: -27.2%
- Potency [2]: 24.3 µM (active)
- activity [3]: -23.6%
- activity [4]: -16.3%
- Potency [5]: inactive
- Potency [6]: inactive
- Potency [7]: inactive

Structure (SMILES): NC(Cc1cc(O)c(O)cc1O)C(=O)O (stereo not given)
- Potency [5]: 3.98 µM (active)
- Potency [6]: inactive

Structure (SMILES): [Cl-].[Cl][Pt].[NH2-].[NH2-].c1ccncc1
- Potency [5]: 3.98 µM (active)
